Among the data in PubChem BioAssay AID2669 (National Center for Advancing Translational Sciences (NCATS), 2010) are Potency values, retold here.

Structures are written as SMILES. Where “and” joins values, the source holds several entries; their conditions need not be identical. Equal values may be shown once. Records with an inconclusive call do not appear. Calls of active or inactive are those of the source. The call rests on the fitted dose curve; in most records, active means well fitted inhibition curve with a large enough effect; inconclusive means small, poorly fitted or top-dose-only effect, or effect the other way; inactive means flat fitted curve, though single readings scatter.

The assay in a line: qHTS Assay Multiplex Screening to Identify Dual Action Probes in a Cell Model of Huntington: Cytoprotection (Protease relase). The following applies: PC12 HttQ103 cells, Cytotox-Glo protease release, 40 h; series mostly up to 46.1 µM. From the text: NIH Chemical Genomics Center [NCGC]
NIH Molecular Libraries Probe Production centers Network [MLPCN]
Assay Submitter (PI): Wei Zheng
Huntington's disease is a neurodegenerative disorder caused by a trinucleotide repeat expansion in Exon 1 of the Huntingtin gene. The CAG trinucleotide encodes glutamine and polyglutamine expansions cause cell death in selective areas of the brain. Huntington polyglutamine repeats have the tendency to form aggregates which are observable in later stages of the disease. The exact nature of the aggregates, whether toxic, protective, or insignificant, is unclear.
A stable PC12 cell line containing a gene fusion of Exon 1 of the Huntingtin gene linked to GFP under the control of the inducible ecdysone promoter were used as the cell-based model of Huntington Disease for high throughput screening. Exon 1 of the Huntingtin gene contained an expansion of 103 polyglutamines (Q103) which, when expressed, caused cell death and distinct, bright GFP aggregates. The amount of cell death and the size and intensity of GFP aggregates increased over time and induction level. In the primary screen, cell death were quantified with a measurement of ATP content in the cells. A maximal 40-50% of cell death was observed when the Huntington gene was induced in this cell line.
We optimized this assay in a homogeneous 1536 well format. A quantitative high throughput screen (qHTS) was conducted on the PC12 cells which were induced to express the toxic fusion construct. Small molecules which prevented cell death were considered hits, and were further studied. The present assay is an alternate assay for cytoprotection using Promega's Cytotox-Glo reagent.
PC12 cells stably containing a construct with an ecdysone inducible promoter expressing GFP fused to the exon 1 of HTTQ103 (Huntington protein which containing a 103 ployglutamine expansion) were used.
NCGC Assay Protocol Summary:
Sequence, Parameter, Description
1, Reagent, 5 uL 1500 cells/well 1536 TC treated White clear bottom plate
2, Compound, 23 nL Tebufenozide inducer (100 nM final) to all columns
3, Compound, 23 nL 40 uM to 0.5 nM Libraries
5, Reagent, 2 ul Promega's Cytotox-Glo assay reagent
6, Detector, 4 sec integration with a Viewlux Luminescent
Media consisted of phenol red free DMEM + 5% equine serum (Hyclone # SH30072.03 ), 5% supplemented Bovine Calf Serum (Hyclone # SH30074.03 ), 1x pen/strep, no G418
In the case of `Cn1c(C(=O)N2CCN(c3ccc(Cl)cc3)CC2)cc2c(=O)[nH]c3ccccc3c21`, the Potency entry was “inactive”.
As for `Cn1nnnc1Sc1ncnc2scc(-c3ccc4c(=O)ccoc4c3)c12`, the Potency was 7.94 µM (active).
Regarding `C=C(C)C(=O)OCCCCCCOc1ccc(C(=O)O)cc1`, the Potency was 2.24 µM (active).
In the case of `CN(C)CCCSc1ccccc1NC(=O)/C=C\c1ccccc1`, the Potency was 6.31 µM (active).
As to `NC(=O)c1sc2nc3c(c(-c4cccs4)c2c1N)CCCCC3`, the Potency result was “inactive”.
For the compound `O=C(CNc1ccc(Oc2ccccc2)cc1)N1CCOCC1`, the Potency was 14.1 µM (active).
As for `CCc1nc(SCC(=O)N2CCCC2)c2ccccc2n1`, the entry is “inactive”; as for `CN1C(=O)C2(c3ccccc31)C1CCCC=C1C(C#N)=C(N)C2(C#N)C#N` (stereo not given), “inactive”; as for `Cn1nnnc1Sc1ncnc2scc(-c3ccc(S(C)(=O)=O)cc3)c12`, 11.2 µM (active).
On to `C#CCN(C)CCCOc1ccc(Cl)cc1Cl`, for which the Potency entry is “inactive”.
As for `Cn1nnnc1Sc1ncnc2scc(-c3ccccc3[N+](=O)[O-])c12`, the figure is 20 µM (active); as for `O=C(N/N=C/c1ccc(O)c(O)c1)c1ccc(CSc2cccc3cccnc23)cc1`, 8.91 µM (active); as for `Cn1nnnc1Sc1ncnc2scc(-c3ccccc3C#N)c12`, 15.8 µM (active).
As for `CCC(=O)OCCCCCCOc1ccc(C(=O)O)cc1`, the figure is 0.891 µM (active).
`C=CCC(=O)OCCCCCCOc1ccc(C(=O)O)cc1`: the Potency was 1.41 µM (active).
With `N#CCCn1c(Cl)nc2ccccc21`, the Potency entry was “inactive”.
As for `COc1cc(-c2nc(S(=O)(=O)c3ccc(C)cc3)c(N(C)C)o2)cc(OC)c1OC`, the entry is “inactive”.
Take `CC(=O)Oc1cccc(C(=O)O)c1OC(C)=O`: the Potency entry was “inactive”.
For the compound `COc1cc(Cc2cnc(N)nc2N)cc(OC)c1OC`, the Potency entry was “inactive”.
As for `Cn1nnnc1Sc1ncnc2scc(-c3ccc(C(=O)OC(C)(C)C)cc3)c12`, the figure is 14.1 µM (active); as for `COc1ccc(NC(=O)c2sc(SC)nc2N)cc1`, 4.47 µM (active); as for `COc1ccccc1-c1nnc(Sc2nc([N+](=O)[O-])nn2C)o1`, 12.6 µM (active).
On to `Cn1nnnc1Sc1ncnc2scc(-c3cccc(F)c3)c12`, for which the Potency is 11.2 µM (active).
`O=C(Nc1cccnc1)Nc1ccccc1Cl`: the Potency is 3.16 µM (active).
Under `Oc1ccc(/C=C/c2cc(O)cc(O)c2)cc1` stands 2.24 µM (active).
Turning to `N#Cc1ccsc1NC(=O)CSc1ncnc2ccccc12`, the Potency result was “inactive”.
With `C=CS(=O)(=O)c1ccc(Oc2ccc(S(=O)(=O)C=C)cc2)cc1`, the Potency is 10 µM (active).
In the case of `Cn1nnnc1Sc1ncnc2scc(-c3ccc(-c4ccccc4)cc3)c12`, the Potency is 10 µM (active).
As for `O=Nc1c(-c2c(O)[nH]c3ccccc23)[nH]c2ccccc12`, the figure is 631 nM (active) and 1.41 µM (active); as for `CCN(Cc1ccncc1)C(=O)c1cc(Br)cc(Br)c1O`, “inactive”.
As for `Cc1cccc(OCc2nc(C)cc(=O)[nH]2)c1`, the figure is 10 µM (active).
As for `Fc1cccc(Cl)c1Cn1nnc2c(-n3ccnc3)ncnc21`, the entry is “inactive”; as for `Cn1nnnc1Sc1ncnc2scc(-c3ccccc3S(C)(=O)=O)c12`, “inactive”; as for `O=C(O)c1cccc(COc2ccc(CO)cc2Cl)c1`, 0.501 µM (active).
Regarding `O=C(Nc1ccc(Cl)cc1C(F)(F)F)C(Sc1cccc[n+]1[O-])c1ccccc1` (stereo not given), the Potency result is “inactive”.
Consider `O=[N+]([O-])c1ccc(O)c2ncccc12`, for which the Potency was 22.4 µM (active).
As for `Cn1nnnc1Sc1ncnc2scc(-c3ccccc3C(F)(F)F)c12`, the figure is 20 µM (active).
As to `CCN(CC)CCNc1ccc(CO)c2sc3ccccc3c(=O)c12`, the Potency was 10 µM (active).
Consider `O=C(O)/C=C/C(O)c1ccc(Cl)cc1` (stereo not given), for which the Potency entry is “inactive”.
In the case of `Cn1nnnc1Sc1ncnc2scc(-c3ccccc3F)c12`, the Potency is 12.6 µM (active).
